Screens deposited in PubChem BioAssay by Broad Institute.
An excerpt weighted towards active compounds, which were near 3.4% of everything screened.
rRNA inh HTS = reduced GFP signal of wild-type E. coli, primary screen, bacterial rRNA inhibitor project, GFP/RFP fluorescence, OD600, single point | E. coli WT GFP vs humanized-ribosome RFP mutants, 24 h; active compounds read low; DMSO median 0, no signal -100 | 1.6% of 350,000 active | GFP signal change (wild-type ribosome), % (test concentration not listed) | AID 720706, 2013;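 active = significant combined selectivity score with lowered wild-type GFP, culture density cut under 30%, mutant RFP and density less affected; inactive = any of these conditions unmet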
SIRT5 block = SIRT5 desuccinylase inhibitors, primary screen, biochemical, fluorescence imaging, single point, set 5; NAD-dependent protein deacylase sirtuin-5, mitochondrial (Homo sapiens), Q9NXA8; Purified SirT5, succinyl-peptide AMC, trypsin-coupled fluorescence; 1.1% of 330,000 active; inhibition, % at 15 µM; in the data active = inhibition above about 15%
Target sequence (Q9NXA8 whole entry, looked up): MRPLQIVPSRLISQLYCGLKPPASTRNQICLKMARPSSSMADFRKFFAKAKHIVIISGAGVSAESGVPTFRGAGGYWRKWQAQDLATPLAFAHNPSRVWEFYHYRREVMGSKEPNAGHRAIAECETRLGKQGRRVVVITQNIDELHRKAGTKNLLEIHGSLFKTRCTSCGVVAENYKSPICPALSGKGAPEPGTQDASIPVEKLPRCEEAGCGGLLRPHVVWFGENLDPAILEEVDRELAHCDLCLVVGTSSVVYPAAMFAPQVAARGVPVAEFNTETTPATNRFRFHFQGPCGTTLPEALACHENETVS
PGC1a acetyl inh = inhibitors of PGC1a acetylation signal, primary screen, cell-based, U2OS, AlphaScreen, inhibitor mode; inhibition, % at 15.6 µM; AID 651687, 2012; AlphaScreen anti-acetyl-lysine; with virally co-expressed GCN5 acetyltransferase; 0.17% of 350,000 active;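 active = every replicate shows inhibition of at least 40%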;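 note: 0% = neutral control wells and 100% = positive control wells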
LGR2 inh = inhibitors of bursicon-induced LGR2 CRE-luciferase signal, primary screen, cell-based, HEK293, CRE-luciferase reporter, bursicon stimulation; Drosophila bursicon receptor LGR2 (rickets); inhibition, % at 9.99 µM; 0.35% of 380,000 active; AID 720647, 2013; bursicon-stimulated, 4 h;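 active = drop in luminescence signal, shown as inhibition above about 50% in the replicate tests, limit read from the data, passing the limit was not always enough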;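 note: agonist challenge used bursicon conditioned medium at about half maximal strength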
PAX8 inh HTS = inhibitors of PAX8-driven TPO luciferase reporter, primary screen, RMG-I cells, single concentration; SteadyGlo, 24 h; inhibition, % at 12.6 µM; 1.2% of 360,000 active; AID 652154, 2013;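 active = mean replicate inhibition at least 60% with every replicate also reaching 60%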;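 note: luciferase light reporting Pax8 driven TPO promoter activity; plate controls were median of neutral control wells for no effect and mitoxantrone controls for full effect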
EWS-Fli block = EWS/Fli-driven NR0B1 reporter inhibitors, primary screen, A673 cells, NR0B1 luciferase, luminescence, MLPCN library. viability-normalised. inhibition, % at 12.6 µM. 0.67% of 350,000 active;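 active = mean inhibition of at least 50% after viability correction, with every replicate also passing that limit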;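 note: firefly luciferase signal divided by Alamar Blue viability fluorescence both relative to DMSO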
* hit, by the source's call; ? = inconclusive; nt = no result given; ! = not active in a repeat.

SMILES	rRNA inh HTS	SIRT5 block	PGC1a acetyl inh	LGR2 inh	PAX8 inh HTS	EWS-Fli block
CC(C)NC(=O)Nc1ccc2c(c1)C(=O)N([C@@H](C)CO)C[C@H](C)[C@H](CN(C)C)O2	7	-3	5	-7	-4	nt
CCOC(=O)N1CCN(CCC(=O)Nc2ccc(Br)c(C)c2)CC1	-23*	-4	-5	-14	13	3
O=C(Nc1ccccc1F)N1[C@@H]2CNC[C@H]1C2c1ccc(-c2cccnc2)cc1 (stereo not given in full)	6	0	4	7	-2	4
COc1ccc(C(=O)CSc2ccc(-c3ccccc3)nn2)cc1	nt	nt	4	-22	15	nt
O=S(=O)(c1ccccc1F)N1CC[C@H]2[C@H](CO)Nc3ccc(C4=CCCCC4)cc3[C@H]21	0	2	4	-13	95*	-9
C[C@H]1CN([C@@H](C)CO)C(=O)c2cccc(NC(=O)c3nc4ccccc4s3)c2O[C@H]1CN(C)C(=O)NC1CCCCC1	-10	-1	1	8	nt	-3
Fc1ccc(CSc2ncnc3scc(-c4ccccc4)c23)cc1	nt	-4	nt	nt	22	-4
CC1=Nc2ccccc2N=C(NC(=O)CN2CCN(c3ccccc3)CC2)C1c1ccccc1 (stereo not given)	5	-2	86*	-9	-10	4
COc1cc(Cl)c(C)cc1NC(=O)CSc1nnc(CCC(=O)O)c(=O)[nH]1	9	22*	10	2	13	-1
Cc1cc(C(=O)NCC(=O)OCC(=O)Nc2ccc(OC(F)F)cc2)ccc1[N+](=O)[O-]	-22*	-10	11	0	5	12
CCCC(=O)Nc1ccc2c(c1)C(=O)N(C)C[C@@H](OC)[C@H](C)CN(C(=O)c1ccccn1)[C@@H](C)CO2	-1	1	0	19	-20	-11
COc1ccc(NC(=O)N2C[C@@H]3N[C@H](C2)C3c2ccc(-c3ccncc3)cc2)cc1 (stereo not given in full)	3	nt	4	-6	-4	2
CCOc1ccccc1C1CC(=O)Nc2cc(C)c(C)cc21 (stereo not given)	8	-1	-12	-1	47	?
Cc1ccc(Nc2nc(-c3ccccc3)cs2)nc1	2	-2	11	60*	-42	16
CCS(=O)(=O)Nc1ccc2c(c1)C(=O)N(C)C[C@@H](OC)[C@@H](C)CN(Cc1nccs1)[C@H](C)CO2	2	nt	0	-6	nt	2
CC(C)NC(=O)N1C[C@@H]2C(c3ccccc3)[C@H](C1)N2Cc1ccc(F)cc1 (stereo not given in full)	-1	nt	nt	nt	nt	nt
C[C@@H]1CCCCO[C@@H](CN(C)C(=O)C2CCCCC2)[C@@H](C)CN([C@H](C)CO)C(=O)c2cc(NS(=O)(=O)c3ccc(Cl)cc3)ccc2O1	2	1	-5	7	-10	-5
CC(C)NC(=O)Nc1ccc2c(c1)C(=O)N([C@@H](C)CO)C[C@H](C)[C@@H](CN(C)C(=O)c1ccccc1)OCCCC[C@H](C)O2	1	3	1	-28	-12	0
COc1ccc(C(=O)N2[C@@H](C(C)C)COc3cc(Br)ccc3S2(=O)=O)cc1	4	0	nt	19	65*	-1
C[C@@H]1CCCCO[C@@H](CN(C)S(=O)(=O)c2cccs2)[C@@H](C)CN([C@H](C)CO)C(=O)c2cc(NC(=O)Nc3ccc(C(F)(F)F)cc3)ccc2O1	0	2	11	-4	14	-3
NNC(=O)c1ccc(COc2ccc3c(c2)CCC3)cc1	-26*	-1	nt	-56	-97	-5
O=C(Nc1ccc(C(=O)O)cc1)/C(=C\c1ccco1)NC(=O)c1ccc(Br)cc1	10	24*	4	3	15	-6
COc1ccc(Cl)cc1NC(=O)Nc1cccc([N+](=O)[O-])c1C	-32*	6	nt	12	nt	nt
COc1cc(C(=O)NC(=S)N(C)Cc2ccccc2)cc(OC)c1OC	13	-4	6	5	-3	13
COc1ccc([C@H]2C[C@H](O)[C@@H](n3cc(-c4ccc(F)cc4)nn3)CN2Cc2cccs2)cc1	3	-2	7	17	?	56*
SMILES	rRNA inh HTS	SIRT5 block	PGC1a acetyl inh	LGR2 inh	PAX8 inh HTS	EWS-Fli block
CN(Cc1ccc(F)cc1)Cc1nc(-c2ccccc2)no1	-18	-3	-2	-15	-10	-8
COc1ccc(-c2cc(C(=O)NCc3ccc(C(F)(F)F)cc3)[nH]n2)c(C)c1	-20*	-1	4	2	0	-7
C[C@H]1CN([C@@H](C)CO)C(=O)c2ccccc2-c2ccccc2CO[C@@H]1CN(C)C(=O)Nc1ccccc1C(F)(F)F	-3	21*	3	-9	19	-7
COc1cc2c(c(OC)c1OC)-c1ccc(NC(=O)c3ccccc3)c(=O)cc1[C@@H](NC(C)=O)CC2	5	-1	nt	13	60	54*
COC(=O)c1cc2oc3ccccc3c2n1Cc1ccccn1	-44*	3	nt	-13	nt	nt
C[C@@H]1CN([C@@H](C)CO)C(=O)c2cc(NC(=O)c3ccncc3)ccc2O[C@@H](C)CCCCO[C@@H]1CN(C)C(=O)Nc1ccc(C(F)(F)F)cc1	2	3	14	-6	nt	-7
O=C(C[C@@H]1CC[C@H]2[C@@H](COC[C@H](O)CN2C(=O)Nc2ccc(C(F)(F)F)cc2)O1)NCCc1ccncc1	-57	1	7	3	-4	-3
CCOc1cc(OCC)cc(C(=O)NC(=S)Nc2cccc(C(F)(F)F)c2)c1	nt	nt	8	nt	nt	nt
CCOC(=O)C1=C(CC)Nc2ccccc2N=C1NC(=O)c1oc2ccccc2c1C	10	4	-10	22	64*	8
C=CCn1cccc(C(=O)Nc2ccc(C)c(C)c2)c1=O	-30*	-1	-6	-63	-177	-123
O=C(N/N=C/c1cc([N+](=O)[O-])ccc1O)c1cccc2ccccc12	14	-2	nt	5	69*	24
CCCN(C[C@H]1[C@H](c2ccccc2)[C@@H](CO)N1C(C)=O)C(=O)NC(C)C	0	33*!	4	-5	-33	0
O=C(NCC[C@@H]1CC[C@@H](NS(=O)(=O)Cc2ccccc2)[C@H](CO)O1)C1CCC1	1	-3	-3	0	-7	-1
N/C(=N\OC(=O)C1CC1)c1ccc([N+](=O)[O-])s1	-55*	-4	-5	-20	5	-2
